# Target: POLH
# Assay: pooled miR-30 sensor sort-seq; sequence = guide strand
# Conditions: shRNA
# Further: reference of the scale not given here.
row,Sequence,sensor-assay potency score (higher = more potent)
1,TTTAGAGGATTCTTCTAGCTTC,0.456
2,TAACTTCTTAGCATCATCTGCC,0.509
3,TACACGAATGCTCACAACCAGC,-1.33
4,TAACTTTCTGCCTTTCTGCAGC,-0.259
5,TATCAATCTGAAGAGAATCGAG,-0.521
6,TTACAGTTCTTGATGACAGTAA,0.425
7,TATTGTGTGAAATTCCAGCTGA,0.557

# Target: POLN
# Assay: as above
# Conditions: shRNA
row,Sequence,sensor-assay potency score (higher = more potent)
1,TTTACTAACACCACAATTCCTC,-0.28
2,TTTGTTTACTTGTTTTCTCTGA,-0.00359
3,TCTATTTGAATGTAGATGCATG,-0.558
4,TTATAAGAAACCGTTCTCCTGC,0.596
5,TTGATCTTGTGAACCTGCCTGT,0.754
6,TTTTTGGTCAGCAGACAGCTGA,-1.02
7,TTGCCATAAACCATAATCCTTC,-1.02
8,TGACTTGATCTTGTGAACCTGC,0.614
9,TAATGGATGAAGGTCTCGCAGA,-0.869
10,TTCATTATTTATATTCTCCATT,-0.758
11,TTGCTCGTTATAAGAAACCGTT,-0.677

# Target: POLR2B
# Assay: as above
# Conditions: shRNA
row,Sequence,sensor-assay potency score (higher = more potent)
1,TAGTGCAACATTCTGTTCTTGG,0.768
2,TATATGTGGAACAATAAGCTAC,-0.462
3,TAAAAGATTAGAAATCTTCTGC,0.528
4,TTCTAAAATATCTCTGTCGGAC,-0.797
5,TTTTCTCTTTAGTAACACCAGG,-1.3
6,TATCAAACCATCATCATCCAGC,-0.225
7,AAGATTGCAAACATGAACCTGA,0.822
8,TTCTTTTTGTAAAACTTCCTTT,-0.613
9,TATTATGCAACTGTCTTGGTTT,-0.109
10,TTTCTCTTTAGTAACACCAGGC,-0.352
11,TTTTACAAAATTTATATCCTTC,0.417
12,TAGGAACTGATTACAATCCAGC,-0.664

# Target: POLR3B
# Assay: as above
# Conditions: shRNA
row,Sequence,sensor-assay potency score (higher = more potent)
1,TATCCTTTAGGTCACATCCATC,-1.12
2,TAAATTTTTTGAACAAGTCTTC,-0.054
3,TAACAATGAAGTAGCCACCTGG,-0.287
4,TTGACAATTATGTAGGGTCTGC,-0.266
5,TTTATTAATTGTGTGTTCGTAC,0.467
6,TAGCTCATCACAGCAACTGTTG,-0.674
7,TTTCCTTGTAGCAGCATCCAAC,-0.877
8,TATATGAGTCTGTTGCTCCTTT,0.252
9,TTAAGTACCACATAGGGTCAGC,-0.683
10,TTGGTGTATCGTTTCAACGTAC,-0.297

# — the OligoGym collection
